{"source": "PubChem BioAssay AID2685", "about": "(National Center for Advancing Translational Sciences (NCATS), 2010)", "note": "Out of some 320,000 compounds screened, about 2,100 (0.66%) were called active. Roughly 53% stayed inconclusive and do not appear here. The call rests on the fitted dose curve; in most records, active means well fitted inhibition curve with a large enough effect in the signal ratio, with a control signal flat (not every such curve was filed as active); inconclusive means small, poorly fitted or top-dose-only effect, or effect the other way, or a change in a side signal; inactive means flat fitted curve, though single readings scatter; the % refers to the signal ratio. Shown is part of a subset that was picked to be rich in actives. Potency means the concentration at half of the fitted maximal effect.", "data": [{"assay": "qHTS Assay for Lipid Storage Modulators in Drosophila S3 Cells;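 on cell number change: cells counted by Cell Tracker Red CMTPX staining in the red channel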", "settings": "BODIPY lipid droplet fluorescence, 18-24 h, cells fed with added oleic acid; cell number change: measured here: cell count max response; series mostly up to 46.1 µM", "source_text": "NIH Molecular Libraries Probe Production Centers Network [MLPCN] NIH Chemical Genomics Center [NCGC] MLPCN Grant: 1 R03 MH085686-01 Assay Submitter (PI): Beller, Mathias; Max-Planck-Institut fur Biophysikalische Chemie NCGC Assay Overview: Storing lipids as a reservoir for energy or the anabolism of elementary metabolites is a common feature of probably all cells and is conserved from bacteria to humans. The universal cellular lipid storage organelle is the so-called lipid storage droplet (LD). Although ubiquitous, LDs share a simple structure composed of a hydrophobic core that harbors the storage lipids, which is shielded by a droplet-specific phospholipid monolayer to which proteins are attached. The current model of LD biogenesis involves an incorporation of the lipid core into the membrane leaflets of the endoplasmic reticulum (ER) followed by a subsequent budding-like maturation of a LD, which ultimately pinches off. Once released, LD volume can increase by localized lipogenesis or fusion of existing droplet. Storage lipids are re-mobilized enzymatically by lipase activity. Lipase regulation in the adipocyte is heavily studied and involves multiple components including catecholamine signaling, the LD-associated proteins Perilipin and comparative gene identification (CGI-58) and at least two lipases named hormone sensitive lipase (HSL) and adipocyte triglyceride lipase (ATGL). LD regulation outside of the adipocyte is poorly understood and only few components are known. However, there is an urgent need to learn more about ectopic fat depots as mislocalized storage of lipids, for example in the liver or muscle, is an eminent health problem associated with insulin resistance or the metabolic syndrome. We developed a laser-scanning cytometer assay to enable 1,536-well screening and combined the results of the small molecules screen with an RNAi database based on lipid storage.\nTriacsin C (Sigma-Aldrich T-4540), an inhibitor of long-chain fatty acyl CoA synthetase that blocks synthesis of triglycerides, was used as a positive control for lipid under-storage. A total of 23 nL of compound solution of different concentrations were transferred to the assay plates using a Kalypsys pin tool equipped with a 1,536-pin array containing 10-nL slotted pins (FP1S10, 0.457-mm diameter, 50.8 mm long; V&P Scientific). One microliter of oleic acid (400 uM) was added, and the plate was lidded with stainless steel rubber gasket lined lids containing pinholes. […] Fluorescence was detected by excitation of the fluorophores with a 488-nm laser on an Acumen Explorer (TTP Lab Tech). The total intensity in channel 2 (500-530 nm) reflected lipid droplet accumulation. Cells were detected using channel 3 (575-640 nm) with 5-um width and 100-um depth filters. The ratio of the number of objects in PMT channel 2 over the number of objects in PMT channel 3 was also calculated. Percent activity was computed relative to an internal control (100% inhibited lipid droplet deposition due to the presence of 20 uM Triacsin C), which was added to 32 wells/plate.", "units": {"cell number change": "%"}, "values": [{"molecule": "CC(C)(C)N(Cc1ccccc1)C(=O)COC(=O)c1ccc([N+](=O)[O-])o1", "Potency": "11.6 µM (active)", "cell number change": -25.7}, {"molecule": "COc1ccc(S(=O)(=O)Oc2cccc(C(=S)N3CCOCC3)c2)cc1", "Potency": "inactive", "cell number change": -15.5}, {"molecule": "O=C(CSc1ccc2nnc(-c3cccnc3)n2n1)Nc1ccccc1", "Potency": "0.411 µM (active)", "cell number change": 8.38}, {"molecule": "COC(=O)C(C(=O)OC)C(C[N+](=O)[O-])c1ccc(OC)cc1", "note": "(configuration not stated)", "Potency": "inactive", "cell number change": -3.46}, {"molecule": "COC(=O)COc1ccc(S(=O)(=O)N2CCc3ccccc3C2)cc1", "Potency": "7.31 µM (active)", "cell number change": 22.6}, {"molecule": "O=C(OCCCN=C1NS(=O)(=O)c2ccccc21)C1CC(=O)N(c2ccc(Cl)cc2)C1", "note": "(configuration not stated)", "Potency": "inactive", "cell number change": -12.2}, {"molecule": "Cc1cc2nnc(SCC(=O)Nc3cccc(S(=O)(=O)N4CCOCC4)c3)n2c2ccccc12", "Potency": "inactive", "cell number change": 5.18}, {"molecule": "C/C(=N\\Nc1nccnc1Cl)c1ccc([N+](=O)[O-])cc1", "Potency": "inactive", "cell number change": -11.4}, {"molecule": "Cc1cc(C)n2c(SCC(C)C)nnc2n1", "Potency": "inactive", "cell number change": -0.577}, {"molecule": "CCOCc1c(C(=O)Nc2ccc(OC)nc2)oc2ccccc12", "Potency": "inactive", "cell number change": -13.5}, {"molecule": "CN(CCCNC(=O)CSc1cc(=O)n(C)c2ccc(Cl)cc12)Cc1ccccc1", "Potency": "inactive", "cell number change": -6.41}, {"molecule": "O=C(NCc1ccc2c(c1)OCO2)c1ccc(Br)s1", "Potency": "inactive", "cell number change": 15.1}, {"molecule": "CC(=O)N1CCN(S(=O)(=O)c2cccc(C(=O)OCc3cccc(F)c3)c2)CC1", "Potency": "6.51 µM (active)", "cell number change": -11.8}, {"molecule": "COc1c2ccc(C(=O)NCCCCc3ccccc3)cc2nn1C", "Potency": "inactive", "cell number change": -13.1}, {"molecule": "Cc1nc2scc(C)n2c(=O)c1S(=O)(=O)NCCc1ccc(Cl)cc1", "Potency": "inactive", "cell number change": -15.9}, {"molecule": "CCN(C(=O)COC(=O)c1cnc(C)cn1)C1CCCCC1", "Potency": "inactive", "cell number change": 18.1}, {"molecule": "Cc1ccc(-c2nc(NCc3ccco3)n(C(=O)c3ccco3)n2)cc1", "Potency": "inactive", "cell number change": -0.0963}, {"molecule": "CCN(CC)S(=O)(=O)c1cccc(NC(=O)c2ccc(SC)cc2OC)c1", "Potency": "inactive", "cell number change": 22.2}, {"molecule": "CC(C)(C)c1cc(OS(C)(=O)=O)ccc1O", "Potency": "inactive", "cell number change": -0.646}, {"molecule": "CCOc1ncccc1C(=O)N(CC)CC(=O)Nc1ccc(NC(C)=O)cc1", "Potency": "inactive", "cell number change": 4.04}, {"molecule": "CCCNC(=O)Cn1c(=O)/c(=C\\c2ccc(-c3cccc([N+](=O)[O-])c3)o2)s/c1=C\\C(=O)C(C)(C)C", "Potency": "inactive", "cell number change": 0.916}, {"molecule": "O=C(Nc1cccc(-c2csc(Nc3cccc(C(F)(F)F)c3)n2)c1)c1cc([N+](=O)[O-])cc(C(F)(F)F)c1", "Potency": "inactive", "cell number change": -14.2}, {"molecule": "Cc1ccc(NC(=O)C2CCN(S(C)(=O)=O)CC2)cc1C", "Potency": "6.51 µM (active)"}, {"molecule": "CC(C)[C@H](NS(=O)(=O)c1ccccc1)C(=O)OCn1nnc2ccccc2c1=O", "Potency": "inactive"}, {"molecule": "CCSCCc1nnc(NC(=O)Nc2cccc(C(F)(F)F)c2)s1", "Potency": "20.6 µM (active)", "cell number change": -21.6}, {"molecule": "COc1ccc(-c2cc(CCCC(=O)NCCc3cc(OC)ccc3OC)no2)cc1", "Potency": "inactive", "cell number change": 4.57}, {"molecule": "COc1cccc(N2C(=NC(=O)C3CCCCC3)SC3CS(=O)(=O)CC32)c1", "note": "(configuration not stated)", "Potency": "inactive", "cell number change": -4.58}, {"molecule": "C=C(C)Cn1c(CN(C)Cc2ccccc2)nc2c1c(=O)n(C)c(=O)n2C", "Potency": "0.92 µM (active)", "cell number change": -21.1}, {"molecule": "CCOC(=O)C1CCCCN1Cc1cc(Cl)ccc1O", "note": "(configuration not stated)", "Potency": "inactive", "cell number change": -14.7}, {"molecule": "Cc1ccc2cccc(Oc3nnnn3-c3ccccc3)c2n1", "Potency": "inactive", "cell number change": 10.6}, {"molecule": "CCc1ccc(-c2cc(C)no2)cc1S(=O)(=O)Nc1ccccn1", "Potency": "inactive", "cell number change": -19.5}, {"molecule": "O=C(O)C1CC1C(=O)N1CCN(c2ccc(Cl)c(Cl)c2)CC1", "note": "(configuration not stated)", "Potency": "inactive", "cell number change": 16.3}]}]}
